The values below come from PubChem BioAssay (NCI).

This is part of a sample that, as a whole, favours compounds with a hit. Of some 83,000 tested, about 20% had one in any assay.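 Method: cells in 96-well plates; compound added at one concentration; 48 h incubation; percent growth measured; values under 10 scored active.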 A number with no mark means an inactive call. Active and inactive are the calls of the source.

For the assay, the system named is HT29 colon. Description: NCI-60 one-dose screen, 48 h (100 = growth as untreated, 0 = no growth, -100 = all killed). The note with it: 10 µM unless noted. As for the experimental part: Growth inhibition of the HT29 human tumor cell line is measured as a screen for anti-cancer activity. Cells are grown in 96 well plates and exposed to the test compound for 48 hours. Compounds are tested at a single concentration, which is 10^-5 M for most compounds. The reported endpoint is percent growth (GI% or GIPRCNT), where numbers from 0 - 100% represent growth inhibition, and numbers from -100% - 0 represent cell death. For example, a value of 40 represents 60% growth inhibition. A value of 0 means no net growth occurred over the course of the experiment. A value of -40 indicates 40% of cells at the beginning of the experiment died by the end of the experiment. A value of -100 means all cells are dead at the end of the experiment.
NCI-60 Human Tumor Cell Lines Screen was performed using the standard one-dose NCI protocol, which is described in more detail at https://dtp.cancer.gov/discovery_development/nci-60/default.htm.
Compounds with GIPRCNT values below 10 were considered active. Activity score was based on GIPRCNT using the following formula: […]
Score is 0 for GIPRCNT values of 100 or above, 50 for GIPRCNT values of 0, and 100 for GIPRCNT values of -100.
`Oc1cccc2ccc(-c3nnc(SCc4ccc(O)c5ncccc45)n3-c3ccccc3)nc12`: the growth was 81.3%.

For the molecule `O=C1Nc2ccccc2/C1=C/c1ccc(COCC2CO2)n1-c1ccc(O)cc1` (stereo not given), the growth is 110%.

Regarding `CNC(=O)c1c(NC(=O)c2cccc(C(F)(F)F)c2F)sc2c1CCC(=O)C2`, the growth is 9.35% (active).

Consider `Cn1ccnc1C(=O)/C=C/c1ccc(CNC(=O)c2c(F)c(F)c(F)c(F)c2F)cc1`, for which the growth is 14.7%.

Consider `Clc1cccc(/C=N/Nc2nc(N/N=C/c3cccc(Cl)c3Cl)nc(N3CCCCC3)n2)c1Cl`, for which the growth was 84.3%.

Take `O=C1[C@@H]2Cc3c([nH]c4ccccc34)[C@H](c3c(Cl)cccc3Cl)N2C(=O)CN1C1CCN(CC2CCCCC2)CC1`: the growth was 5.63% (active).

For `Cc1nc2ncc(-c3ccc4ncnc(NCc5ccccc5)c4c3)cc2[nH]1`, the growth is 82.8%.

`COc1cc(/C=C2\C(=O)Nc3cc(Cl)ccc32)ccc1OCc1ccc(F)cc1`: the growth was 105%.

In the case of `COc1c(N2CC3CCCNC3C2)c(F)cc2c(=O)c(C(=O)N/N=C/c3ccc(Br)cc3)cn(C3CC3)c12` (stereo not given), the growth was 13.6%.

In the case of `N#Cc1cnc2ccc(-c3cnc(N)nc3)cc2c1N1CCc2cc(F)c(Cl)cc21`, the growth is 11.4%.

Consider `O=C(CN1CCN(c2cc(=O)n(-c3ccccc3)c3ccccc23)CC1)Nc1nc(-c2ccccc2)cs1`, for which the growth was 73%.

On to `COc1ccc(/C(N)=N/C(N)=N/c2nc3ccccc3s2)cc1`, for which the growth was 104%.

On to `C#CCNC1CCC(c2csc(C#C)n2)=C1C` (stereo not given), for which the growth is 50.7%.

`COc1cc2nc(Cl)nc(Nc3cccc(C4=Nc5c(N)nc(N)nc5NC(c5ccccc5)C4)c3)c2cc1OC` (stereo not given): the growth is 90.3%.

Regarding `Cc1ccc(-n2cc(/C=N/NC(=O)c3nc(N)n[nH]3)c(-c3ccc(S(C)(=O)=O)cc3)n2)cc1`, the growth was 105%.

In the case of `O=C(O)c1ccc(-n2cc(CNc3cc(F)c(F)c(F)c3)c(-c3cccc(F)c3)n2)cc1`, the growth is 106%.

Regarding `O=C(CNc1nc(-c2cccc([N+](=O)[O-])c2)cs1)Nc1cccc([N+](=O)[O-])c1`, the growth was -34.9% (active).

Regarding `C=C(C)[C@@H]1CC[C@]2(COCCCNCCC#N)CC[C@]3(C)[C@H](CC[C@@H]4[C@@]5(C)CC[C@H](OCCCNCCC#N)C(C)(C)[C@@H]5CC[C@]43C)[C@@H]12`, the growth is 49.9%.

With `O=C(Nc1ccc(F)c(F)c1)c1cc(-c2ccc(F)cc2F)ccc1O`, the growth is 88.6%.

Turning to `COc1ccccc1NC1=C(Cl)C(=O)c2nc(C)ccc2C1=O`, the growth is 75%.

With `Cc1cc(C)c2sc(=O)n(Cc3nnc(SCCC(=O)O)o3)c2n1`, the growth is 110%.

Turning to `COc1ccc2[nH]cc(/C=N/Nc3nc4ccccc4s3)c2c1`, the growth was 59.9%.

Regarding `COc1cc2c(cc1OC)C(Sc1ccc(F)cc1)c1c(nc(N)c(C#N)c1N)O2` (stereo not given), the growth was 5.15% (active).

In the case of `c1n[nH]cc1-c1nc2ccc3[nH]ncc3c2c2c1CCCC2`, the growth was 24%.

For the molecule `C=CCn1c(-c2nc3ccc(C(=C(C#N)C#N)c4ccccc4)cc3[nH]2)cc2cc(Br)ccc21`, the growth was 64.4%.

For `O=C(CNc1nc(-c2cccc([N+](=O)[O-])c2)cs1)Nc1cccc(Cl)c1`, the growth is 116%.

On to `NC(=O)c1cccc(C#CCNC[C@H]2C[C@@H](n3ccc4c(Cl)ncnc43)[C@H](O)[C@@H]2O)c1`, for which the growth was 105%.

For `CCCn1cnc2c(c1=N)C(c1ccc(Cl)cc1)c1sc3c(CC)cccc3c1O2` (stereo not given), the growth is -5.38% (active).

For `COc1cc(OC)cc(C(=O)Nc2cccc(C#Cc3cccc4[nH]nc(N)c34)c2)c1`, the growth is 7.34% (active).

As to `COC(=O)C1(C)CCC[C@]2(C)[C@H]3C[C@H]4C(C(C)C)=C[C@]3(CC[C@@H]12)[C@H]1[C@@H]4[C@@H](OC(=O)c2ccco2)CC[C@@H]1OC(=O)c1ccco1` (stereo not given in full), the growth was 116%.

Regarding `C=C(C)[C@@H]1CC[C@]2(COP(=O)(OCC)OCC)CC[C@]3(C)[C@H](CC[C@@H]4[C@@]5(C)CCCNC(C)(C)[C@@H]5CC[C@]43C)[C@@H]12`, the growth was 5.58% (active).

On to `Cc1cc(S(=O)(=O)N(C)C)cc(NCC(=O)NC(=O)NCC(C)C)c1C`, for which the growth was 114%.

For the molecule `COc1ccc(NC(=O)CSc2nnc(-c3ccc4nc(-c5ccc(OC)c(OC)c5)[nH]c4c3)o2)cc1OC`, the growth is 105%.

Take `N#Cc1cn(Cc2ccc(Cl)cc2Cl)c(C(=O)c2ccc(Br)cc2)c1N`: the growth was 102%.

Turning to `Cc1noc(C)c1CSc1nc2ccccc2n1-c1ccccc1`, the growth is 106%.

`C#Cc1nc(/C=C/C(=O)c2nccn2C)cs1`: the growth was -38.2% (active).

On to `CC[C@@H](CO)Nc1ccc2ncc(C#Cc3cncc(C(=O)Nc4ccc(CN5CCN(C)CC5)c(C(F)(F)F)c4)c3)n2n1`, for which the growth is -51% (active).

`COc1ccc(/C=C(\C#N)C(=O)N2c3ccccc3Sc3ccc(SC)cc32)cc1F`: the growth was 103%.

As to `COc1ccc([C@@H]2[C@@H](O)C(=O)N2c2cc(OC)c(OC)c(OC)c2)cc1F`, the growth is -31.9% (active).

Regarding `CC(C)(C)c1ccc(C(=O)Nc2sc3c(c2C(N)=O)CC/C(=N\O)C3)cc1`, the growth was 5.87% (active).
